# Experimental data: PubChem BioAssay (Tox21)
# Inconclusive results are not listed. Unmarked numbers belong to inactive results. Activity calls are given as the source filed them. Unless noted, the call rests on the fitted dose curve; in most records, active means well fitted curve in the direction sought with a large enough effect in the repeat runs; inconclusive means weak or mixed curves; inactive means no such curve, though single readings can be large; an effect the other way counts as inactive or inconclusive.
# Tested on: not listed separately
# Experiment: qHTS assay to identify small molecule antagonists of the androgen receptor (AR) signaling pathway using the MDA cell line - cell viability counter screen (AID 743041; further: nearly all actives have a fitted effect of over 45% in size)
# Details: MDA-kb2 viability, CellTiter-Fluor, 16 h, cells co-treated with R1881 androgen agonist; series mostly up to 70.3 µM; viability change, negative = cytotoxic: at the top concentration
# In short: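 Compound exposure lasted 16 h at 37C in MDA-kb2 AR-luc cells stimulated with R1881. Protease-based CellTiter-Fluor reagent was applied for the final 30 min and fluorescence measured.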
# On the % scale 0 is the no-effect control and ±100 the full control effect.
Structure (SMILES),Potency,"viability change, negative = cytotoxic"
C[C@]12N[C@H](Cc3ccccc31)c1ccccc12,inactive,
c1ccc(C2(c3ccccc3)CC2C2=NCCN2)cc1 (configuration not stated),,-2.82%
CCCCCN(C)CCC(O)(P(=O)(O)O)P(=O)(O)O,,3.62%
O=P(O)(O)C(Cl)(Cl)P(=O)(O)O,,1.96%

# Tested on: not listed separately
# Experiment: qHTS assay to identify small molecule antagonists of the thyroid receptor (TR) signaling pathway - cell viability counter screen (AID 743064); further: nearly all actives have a fitted effect of over 50% in size
# Details: GH3.TRE-Luc viability, CellTiter-Fluor, 24 h; series mostly up to 70.3 µM; activity change, negative = cytotoxic: at the top concentration
# In short: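 Same-well viability check: GH3.TRE-Luc cells stimulated with 1 nM T3 alongside test compound for 23.5 h, followed by CellTiter-Fluor fluorescence.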
row,Structure (SMILES),"activity change, negative = cytotoxic"
1,c1ccc(C2(c3ccccc3)CC2C2=NCCN2)cc1 (configuration not stated),-7.64%
2,CCCCCN(C)CCC(O)(P(=O)(O)O)P(=O)(O)O,23.9%
3,O=P(O)(O)C(Cl)(Cl)P(=O)(O)O,-19.5%

# Tested on: thyroid hormone receptor (rat, GH3 cells)
# Experiment: qHTS assay to identify small molecule agonists of the thyroid receptor (TR) signaling pathway (AID 743066; calls by dose curve)
# Details: GH3.TRE-Luc cells, TR agonist luciferase, 24 h; series mostly up to 83.9 µM; activation: at the top concentration
row,Structure (SMILES),activation
1,c1ccc(C2(c3ccccc3)CC2C2=NCCN2)cc1 (configuration not stated),-3.05%
2,CCCCCN(C)CCC(O)(P(=O)(O)O)P(=O)(O)O,1.7%
3,O=P(O)(O)C(Cl)(Cl)P(=O)(O)O,1.26%

# Target: Estrogen receptor (Homo sapiens) (UniProt P03372)
# Experiment: qHTS assay to identify small molecule antagonists of the estrogen receptor alpha (ER-alpha) signaling pathway (AID 743069; active means well fitted curve in the direction sought with a large enough effect in the signal ratio in the repeat runs, not every such curve was filed as active; the % refers to the signal ratio)
# Details: HEK293 ER-alpha-UAS-bla, beta-lactamase ratio, antagonist mode; series mostly up to 69.4 µM; activity, negative = inhibition: at the top concentration
# In short: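 In this cell-based reporter format, GripTite HEK293 cells harbouring ER-alpha-UAS-bla were grown overnight with 2% charcoal-stripped FBS, dosed with DMSO-dissolved compounds, then challenged with 17beta-estradiol. After 18 hr at 37C, beta-lactamase activity was detected by FRET fluorescence.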
# Chain of Estrogen receptor (Homo sapiens) (P03372 whole entry, looked up): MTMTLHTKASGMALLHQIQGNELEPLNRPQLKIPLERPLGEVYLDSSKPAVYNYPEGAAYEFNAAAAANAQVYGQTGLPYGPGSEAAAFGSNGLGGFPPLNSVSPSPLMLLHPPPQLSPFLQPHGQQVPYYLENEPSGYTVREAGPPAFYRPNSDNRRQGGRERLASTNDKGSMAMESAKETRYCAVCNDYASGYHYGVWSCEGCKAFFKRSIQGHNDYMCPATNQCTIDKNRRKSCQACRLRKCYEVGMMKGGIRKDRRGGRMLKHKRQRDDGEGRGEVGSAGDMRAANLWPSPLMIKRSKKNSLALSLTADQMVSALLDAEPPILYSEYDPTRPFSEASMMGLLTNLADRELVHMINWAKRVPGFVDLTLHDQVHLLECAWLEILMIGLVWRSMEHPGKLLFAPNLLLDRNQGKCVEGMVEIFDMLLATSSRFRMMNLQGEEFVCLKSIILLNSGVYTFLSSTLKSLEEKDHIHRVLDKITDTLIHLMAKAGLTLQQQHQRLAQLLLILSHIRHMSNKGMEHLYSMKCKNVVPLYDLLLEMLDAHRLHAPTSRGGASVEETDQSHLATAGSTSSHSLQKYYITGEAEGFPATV
Structure (SMILES),Potency,"activity, negative = inhibition"
C[C@]12N[C@H](Cc3ccccc31)c1ccccc12,inactive,
c1ccc(C2(c3ccccc3)CC2C2=NCCN2)cc1 (configuration not stated),,-21.3%
CCCCCN(C)CCC(O)(P(=O)(O)O)P(=O)(O)O,,1.99%

# Tested on: not listed separately
# Experiment: qHTS assay to identify small molecule antagonists of the estrogen receptor alpha (ER-alpha) signaling pathway - cell viability counter screen (AID 743074; calls by dose curve; further: nearly all actives have a fitted effect of over 45% in size)
# Details: ERalpha-bla HEK293 viability, CellTiter-Glo luminescence, 18 h; series mostly up to 69.4 µM; activity, negative = cytotoxicity: at the top concentration
Structure (SMILES),Potency,"activity, negative = cytotoxicity"
C[C@]12N[C@H](Cc3ccccc31)c1ccccc12,inactive,
c1ccc(C2(c3ccccc3)CC2C2=NCCN2)cc1 (configuration not stated),,-4.42%
CCCCCN(C)CCC(O)(P(=O)(O)O)P(=O)(O)O,,-14.5%

# Target: Estrogen receptor (Homo sapiens) (UniProt P03372)
# Experiment: qHTS assay to identify small molecule agonists of the estrogen receptor alpha (ER-alpha) signaling pathway (AID 743075; calls by dose curve)
# Details: HEK293 ER-alpha-UAS-bla, beta-lactamase FRET ratio, 18 h; series mostly up to 70.1 µM; activation: at the top concentration
Structure (SMILES),Potency,activation
C[C@]12N[C@H](Cc3ccccc31)c1ccccc12,inactive,
c1ccc(C2(c3ccccc3)CC2C2=NCCN2)cc1 (configuration not stated),,-0.17%
CCCCCN(C)CCC(O)(P(=O)(O)O)P(=O)(O)O,,2.16%
O=P(O)(O)C(Cl)(Cl)P(=O)(O)O,,1.09%

# Target: Estrogen receptor (Homo sapiens) (UniProt P03372)
# Experiment: qHTS assay to identify small molecule agonists of the estrogen receptor alpha (ER-alpha) signaling pathway using the BG1 cell line (AID 743079); further: nearly all actives have a fitted effect of over 20% in size; further: potency means the concentration at half of the fitted maximal effect
# Details: BG1Luc4E2 cells, ERE-luciferase agonist, 22 h; series mostly up to 70.3 µM; activation: at the top concentration
Structure (SMILES),Potency,activation
C[C@]12N[C@H](Cc3ccccc31)c1ccccc12,inactive,
c1ccc(C2(c3ccccc3)CC2C2=NCCN2)cc1 (configuration not stated),0.7 nM (active),
CCCCCN(C)CCC(O)(P(=O)(O)O)P(=O)(O)O,,26.4%
O=P(O)(O)C(Cl)(Cl)P(=O)(O)O,,3.84%

# Tested on: not listed separately
# Experiment: qHTS assay to identify small molecule antagonists of the estrogen receptor alpha (ER-alpha) signaling pathway using the BG1 cell line (AID 743080; calls by dose curve; further: nearly all actives have a fitted effect of over 25% in size)
# Details: BG1Luc4E2 ERE-luciferase antagonist mode, luminescence; series mostly up to 70.3 µM; activity change, negative = inhibition: at the top concentration
# In short: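 Antagonist mode: compounds in DMSO were pinned onto BG1-Luc-4E2 cells alongside 17beta-estradiol agonist, incubated 21.5 h, and ERE-driven luciferase measured with ONE-Glo. Cytotoxicity was multiplexed using CellTiter-Fluor fluorescence.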
Structure (SMILES),Potency,"activity change, negative = inhibition"
C[C@]12N[C@H](Cc3ccccc31)c1ccccc12,inactive,
c1ccc(C2(c3ccccc3)CC2C2=NCCN2)cc1 (configuration not stated),,0.178%
CCCCCN(C)CCC(O)(P(=O)(O)O)P(=O)(O)O,,1.31%
O=P(O)(O)C(Cl)(Cl)P(=O)(O)O,,1.15%

# Tested on: not listed separately
# Experiment: qHTS assay to identify small molecule antagonists of the estrogen receptor alpha (ER-alpha) signaling pathway using the BG1 cell line - cell viability counter screen (AID 743081);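 further: compound given together with 17beta-estradiol as the ER stimulus; nearly all actives have a fitted effect of over 45% in size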
# Details: BG1Luc4E2 viability, CellTiter-Fluor, 22 h; series mostly up to 70.3 µM; activity change, negative = cytotoxicity: at the top concentration
Structure (SMILES),Potency,"activity change, negative = cytotoxicity"
C[C@]12N[C@H](Cc3ccccc31)c1ccccc12,inactive,
c1ccc(C2(c3ccccc3)CC2C2=NCCN2)cc1 (configuration not stated),,-8.2%
CCCCCN(C)CCC(O)(P(=O)(O)O)P(=O)(O)O,,0.546%
O=P(O)(O)C(Cl)(Cl)P(=O)(O)O,,-1.34%
